Source: PubChem BioAssay AID651730 (NMMLSC, 2012)
Active and inactive are the calls of the source. No rule for the calls is given here.

Assay: V-ATPase regulators in yeast, S. cerevisiae, pHLuorin, powder sets 2-3, dose response (AID 651730)

Question: With O=C(c1cccc(C(F)(F)F)n1)N1CCN(c2nc3ccc(F)cc3s2)CC1 as the compound, how does the outcome read?
Answer: inactive

Question: With NS(=O)(=O)c1ccc(C(=O)N2CCN(c3nc4ccc(F)cc4s3)CC2)o1 as the compound, how does the outcome read?
Answer: inactive

Question: With Cc1ccnc(C(=O)N2CCN(c3nc4ccc(F)cc4s3)CC2)c1 as the compound, how does the outcome read?
Answer: inactive

Question: Which outcome does the source give for Cc1cncc(C(=O)N2CCN(c3nc4ccc(F)cc4s3)CC2)n1 here?
Answer: inactive

Question: For Cc1ccc(C(=O)N2CCN(c3nc4ccc(F)cc4s3)CC2)o1, which outcome is on record?
Answer: inactive

Question: Which outcome does the source give for Nc1cncc(C(=O)N2CCN(c3nc4ccc(F)cc4s3)CC2)n1 here?
Answer: inactive

Question: With Nc1ncc(C(=O)N2CCN(c3nc4ccc(F)cc4s3)CC2)o1 as the compound, how does the outcome read?
Answer: inactive

Question: For CN(C)S(=O)(=O)c1cccc(C(=O)Nc2ccccc2N2CCOCC2)c1, which outcome is on record?
Answer: inactive

Question: For O=C(c1cccc(Cl)n1)N1CCN(c2nc3ccc(F)cc3s2)CC1, which outcome is on record?
Answer: inactive

Question: Which outcome does the source give for Cc1cncc(C(=O)Nc2ccccc2N2CCOCC2)n1 here?
Answer: inactive

Question: With Nc1ncc(C(=O)Nc2ccccc2N2CCOCC2)o1 as the compound, how does the outcome read?
Answer: inactive

Question: With Cc1ccc(C(=O)Nc2ccccc2N2CCOCC2)o1 as the compound, how does the outcome read?
Answer: inactive
